94 molecules from PMC4336329 (PLoS ONE, 2015) can be followed below.

Each structure is given as a SMILES string. In all, about 310,000 compounds went through this assay and about 14,000 (4.5%) showed an effect of 50% or more. Effects have a minus sign here. The entries come from a sample that favours strong results as a whole.
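Further: peak tail current of the secondary pulse compared with the same well before compound.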

In this assay the target is human ether-à-go-go-related gene (hERG) potassium channel (human, UniProt Q12809). Briefly: primary screen, population patch clamp on CHO cells stably expressing hERG; higher = less effect of the substance.
human ether-à-go-go-related gene (hERG) potassium channel, sequence (Q12809 whole entry, looked up): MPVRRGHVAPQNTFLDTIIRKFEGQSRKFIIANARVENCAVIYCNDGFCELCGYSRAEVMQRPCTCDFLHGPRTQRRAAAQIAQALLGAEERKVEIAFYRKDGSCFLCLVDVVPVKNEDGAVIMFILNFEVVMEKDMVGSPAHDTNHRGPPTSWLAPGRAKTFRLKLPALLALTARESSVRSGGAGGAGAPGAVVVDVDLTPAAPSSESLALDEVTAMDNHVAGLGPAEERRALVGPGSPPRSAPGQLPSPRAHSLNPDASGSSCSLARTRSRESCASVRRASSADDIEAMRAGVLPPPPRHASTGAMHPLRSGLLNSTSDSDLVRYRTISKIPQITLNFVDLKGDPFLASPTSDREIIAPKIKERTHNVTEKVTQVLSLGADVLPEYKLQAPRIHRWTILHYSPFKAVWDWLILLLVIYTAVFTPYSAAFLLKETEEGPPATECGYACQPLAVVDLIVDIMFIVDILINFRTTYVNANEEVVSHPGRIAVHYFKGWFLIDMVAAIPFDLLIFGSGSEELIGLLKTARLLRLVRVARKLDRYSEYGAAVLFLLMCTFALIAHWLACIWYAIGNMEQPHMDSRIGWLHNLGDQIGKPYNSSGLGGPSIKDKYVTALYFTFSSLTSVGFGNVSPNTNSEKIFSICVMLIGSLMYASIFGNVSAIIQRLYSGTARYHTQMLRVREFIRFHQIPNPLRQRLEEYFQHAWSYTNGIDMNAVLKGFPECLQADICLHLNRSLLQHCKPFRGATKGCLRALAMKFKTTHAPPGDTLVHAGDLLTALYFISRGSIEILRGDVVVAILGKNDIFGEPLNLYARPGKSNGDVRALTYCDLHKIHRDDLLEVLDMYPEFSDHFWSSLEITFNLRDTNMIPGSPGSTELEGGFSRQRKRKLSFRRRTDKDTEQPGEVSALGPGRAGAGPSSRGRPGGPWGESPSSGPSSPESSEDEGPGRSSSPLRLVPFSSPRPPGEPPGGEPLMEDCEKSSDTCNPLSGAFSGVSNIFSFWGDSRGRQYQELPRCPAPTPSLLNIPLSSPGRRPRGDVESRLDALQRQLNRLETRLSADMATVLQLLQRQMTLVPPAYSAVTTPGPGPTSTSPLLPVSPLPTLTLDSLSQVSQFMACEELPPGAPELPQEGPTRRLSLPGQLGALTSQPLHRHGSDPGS
For `CN(C)CCC1Sc2ccccc2Oc2ccccc21.O=C(O)C(=O)O` (stereo not shown), the “hERG current change (%, negative = inhibition) at 10uM” value was determined as -24.8%. In the case of `CCOc1ccc(-c2cnc3n2CCCCC3)cc1`, the “hERG current change (%, negative = inhibition) at 10uM” value is -63.3%. Take `N/C(=N\OC(=O)CCC1CCCCC1)c1ccc([N+](=O)[O-])cc1`: the “hERG current change (%, negative = inhibition) at 10uM” value was -8.1%. Then `COC(=O)CCC(=O)OC1(C)C(=O)C2=CN(Cc3ccccc3)C(c3ccc(OC)cc3)=CC2=C(Br)C1=O` (stereo not shown), with 2.01%.

With `CCN1CCCC1CNC(=O)CN(C)S(=O)(=O)c1ccc(Cl)cc1` (stereo not shown), the “hERG current change (%, negative = inhibition) at 10uM” value is recorded as -21.6%. For the molecule `Fc1ccccc1Cc1noc(CN2CCN(C/C=C/c3ccccc3)CC2)n1`, the “hERG current change (%, negative = inhibition) at 10uM” value was -74%. On to `CC(C)c1ccc(CN2CCC(Oc3ccc(C(=O)N4CCCC4)cc3)CC2)cc1`, for which the “hERG current change (%, negative = inhibition) at 10uM” value is -71.6%. As to `Cc1cc(C)n(C(=O)CCC2COc3ccccc3O2)n1` (stereo not shown), the “hERG current change (%, negative = inhibition) at 10uM” value is reported as -76.6%. As for `O=S(=O)(c1ccc2c(c1)OCCO2)N1CCC(n2nnc3cc(F)ccc32)CC1`, the figure is -38.7%; as for `CCOc1ccccc1-c1cc(C(=O)N/N=C/c2cccnc2)c2ccccc2n1`, -6.35%.

Consider `CSC(=NC#N)N1CCN(c2ccc([N+](=O)[O-])cc2)CC1`, for which the “hERG current change (%, negative = inhibition) at 10uM” value is -77%. As for `Cc1ccc(OCC(O)CN2CCC(Cc3ccccc3)CC2)c(C)c1.Cl` (stereo not shown), the figure is -75.2%. Then `COc1cccc(CNc2nc(-c3cccnc3)nc3ccccc23)c1`, with -15.6%; and `Cc1ccc(SC[C@H](Cc2ccccc2)N2CC[C@@H](C)CCC2=O)cc1`, with -28.7%. Then `O=C(O)c1cccc2c(/C=N/Nc3ccccn3)c[nH]c12`, with -1.13%.

For the molecule `Cc1ccccc1-c1noc(CCC(=O)NCc2ccco2)n1`, the “hERG current change (%, negative = inhibition) at 10uM” value is -2.05%. As for `CCOc1cc(CN2CCCC(CO)(Cc3ccc(F)cc3F)C2)ccc1OC` (stereo not shown), the figure is -55.9%; as for `Cc1ccc(Nc2nc(N)nc(CSC(=S)N3CCN(c4ccccc4)CC3)n2)cc1`, 8.32%; as for `COc1ccc(CN2CCN(C(c3ccc(F)cc3)c3ccc(F)cc3)CC2)c(OC)c1OC.Cl`, -13.3%. `CCOc1ccc(OCc2cccc(C(=O)O)c2)cc1`: the “hERG current change (%, negative = inhibition) at 10uM” value stood at 8.48%. As for `COc1ccc(NC(=O)CN2CCN(c3c(C)cccc3C)CC2)cc1`, the figure is -24.4%; as for `CCN1CCN(Cc2ccc(NC(=O)c3cc(NC(=O)c4cncc(-c5cccs5)c4)cc(OC)c3)cc2C(F)(F)F)CC1.O=C(O)C(F)(F)F`, 9.85%. As for `O=C(CSc1nccc(=O)[nH]1)N1CCOCC1`, the figure is 3.03%; as for `Cc1ccc(N(Cc2cc3ccccc3[nH]c2=O)C(=O)c2cccs2)cc1C`, 9.8%. In the case of `CC1CC(C)CN(CC(O)COCc2ccccc2F)C1.Cl` (stereo not shown), the “hERG current change (%, negative = inhibition) at 10uM” value is -23.4%.

For `COC(=O)c1ccc(NC(=O)COC(=O)C2CCC2)cc1`, the “hERG current change (%, negative = inhibition) at 10uM” value amounted to 4.03%. Then `CCOC(=O)c1sc(NC(=O)CSc2nnc(-c3ccc(OC)cc3)n2CCOC)nc1C`, with -27.3%; and `CCO[C@@H]1OC(C(=O)Nc2ccccc2)=C[C@H](C)[C@H]1CCCO`, with 1.08%; and `CCCCCCn1c(NCC)nc2c1c(=O)[nH]c(=O)n2C`, with -14.7%. As for `Cn1cnc2c1c(=O)n(Cc1c(Cl)cccc1Cl)c(=O)n2C`, the “hERG current change (%, negative = inhibition) at 10uM” value is listed as -3.36%. As for `CC(C)CCn1c(=O)c2ccccc2n2c(CCl)nnc12`, the “hERG current change (%, negative = inhibition) at 10uM” value was -32.8%. Then `O=C(Nc1ccc(CN2CCCCC2)cc1)c1cccc(F)c1`, with -40%. With `COC(=O)c1ccccc1OCCCOc1ccc(C=O)cc1OC`, the “hERG current change (%, negative = inhibition) at 10uM” value is -4.02%. Then `CCn1c(=O)c2c(nc3n2CCCN3CCc2ccc(OC)c(OC)c2)n(C)c1=O`, with -5.18%; and `Cc1cc(C)c[n+](CC(=O)c2ccccc2)c1.[Br-]`, with 22.8%; and `O=C(c1cccc(OC2CCN(Cc3cccc(OCCO)c3)CC2)c1)N1CCCC1`, with -2.71%. As for `Cc1cccc(C(=O)NNC(=O)c2ccc(O)cc2)c1`, the figure is -2.31%. Take `Cc1ccc(S(=O)(=O)NC(C)(C)CN2CCNCC2)cc1`: the “hERG current change (%, negative = inhibition) at 10uM” value is listed as -9.34%. In the case of `COc1ccc(NC(=S)N(CCCN2CCCC(C)C2)Cc2cccs2)cc1` (stereo not shown), the “hERG current change (%, negative = inhibition) at 10uM” value was -68.9%. Then `CCn1ncc(CN2CCN(Cc3ccc(OC)c(C)c3C)C(CCO)C2)c1C` (stereo not shown), with -19.9%; and `COCCn1c(-c2ccc(C#N)cc2)nc2c1c(=O)[nH]c(=O)n2Cc1ccccc1`, with -33.9%; and `CN(C)CCCN1c2ccc([N+](=O)[O-])cc2CCc2cc([N+](=O)[O-])ccc21`, with -50.3%. For `N#CC1=C(Nc2ccccc2)SC=C(c2ccc(Br)cc2)N=C1N1CCOCC1`, the “hERG current change (%, negative = inhibition) at 10uM” value is given as -64.7%. As for `CCC(=Nc1ccccc1N)c1c(O)[nH]c(=O)[nH]c1=O`, the figure is 18.5%; as for `CCOc1ccc(S(=O)(=O)N2CCc3ccccc3C2)cc1`, 9.5%. As for `CC(=O)NCCn1c(SCc2ccc(C)cc2)nc2ccccc2c1=O`, the figure is -31.2%; as for `CCCCCC(=O)NNC(=O)Cc1ccc([N+](=O)[O-])cc1`, -1.38%; as for `CCCc1cc(=O)oc2c(C)c(OCC(=O)NCCN3CCOCC3)ccc12`, -31.6%. Then `CCN(CC)CC(=O)NC1CC(C)(C)Cc2c1cnn2-c1ccc(F)cc1` (stereo not shown), with 7.43%; and `CCCn1c2c(c(O)c(C(=O)NCCCN(CC)CC)c1=O)CCCC2.Cl`, with -55%; and `CCOC(=O)/C=C/C(=O)OCC(=O)N1CCN(C(=O)c2ccco2)CC1`, with 9.59%. `COCCN1C=C2C(=O)C(C)(OC(=O)C3CCCC3)C(=O)C=C2C=C1c1ccsc1` (stereo not shown): the “hERG current change (%, negative = inhibition) at 10uM” value is -6.22%. Then `COC(=O)c1cc(S(=O)(=O)NCC2CCN(CCc3ccc(OC)cc3)CC2)c[nH]1`, with -67%; and `COc1ccc(-c2nc(CN3CCN(Cc4cccc(Cl)c4)CC3)c(C)o2)cc1`, with -33.1%; and `COc1cc(OC)c(NC(=O)CCNC(=O)Cn2cnc3ccccc3c2=O)cc1Cl`, with -0.133%.

Regarding `CC(C(=O)OCC(=O)Nc1ccc(S(=O)(=O)N2CCCCC2)cc1)N1C(=O)c2ccccc2C1=O` (stereo not shown), the “hERG current change (%, negative = inhibition) at 10uM” value is on record as -16.4%.

On to `Nc1ccccc1NC(=O)c1ccccc1`, for which the “hERG current change (%, negative = inhibition) at 10uM” value is 2.34%.

Turning to `O=C(Nc1ccc2c(c1)OCO2)c1cnn2c(C(F)(F)F)cc(-c3ccco3)nc12`, the “hERG current change (%, negative = inhibition) at 10uM” value was found to be 2.24%. Then `Cc1cccc(N2CCN(CCc3ccccc3)CC2)c1C`, with -75.1%. With `COC(=O)C1Cc2c([nH]c3ccccc23)C2(CCN(Cc3ccccc3)CC2)N1` (stereo not shown), the “hERG current change (%, negative = inhibition) at 10uM” value is given as -68.2%. On to `COc1cc(OC)c2ccc(=O)oc2c1C(CCN1CCCC1)c1ccc(N(C)C)cc1` (stereo not shown), for which the “hERG current change (%, negative = inhibition) at 10uM” value was determined as -24.1%. Consider `COc1cc(OC)cc(C(=O)NC2CCN(Cc3nnnn3Cc3ccc(F)cc3)CC2)c1`, for which the “hERG current change (%, negative = inhibition) at 10uM” value is reported as -3.98%. Then `O=C(NC(=O)N1CCOCC1)c1ccccc1`, with 8.08%; and `O=C(CCCNC(=O)c1ccc(Cl)cc1)Nc1ccccc1F`, with 7%; and `CN(C)S(=O)(=O)c1ccc(C(=O)N2CCN=C2SCc2ccccc2)cc1`, with 20.9%. In the case of `CC(=O)Nc1ccc(SC[C@H](Cc2ccccc2)N2CC[C@@H](O)CCC2=O)cc1`, the “hERG current change (%, negative = inhibition) at 10uM” value is given as -7.75%. In the case of `c1ccc(-c2cnc(-c3ccccn3)nn2)cc1`, the “hERG current change (%, negative = inhibition) at 10uM” value amounted to 18.6%. For `COc1ccc2c(C(=O)c3ccc(C)cc3)n(Cc3ccc(C(N)=O)cc3)[n+]([O-])c2c1`, the “hERG current change (%, negative = inhibition) at 10uM” value came out at -12.5%. Turning to `Cc1cc([N+](=O)[O-])nn1CC(=O)Nc1ccc(F)cc1`, the “hERG current change (%, negative = inhibition) at 10uM” value came to 6.31%.

In the case of `CC(C)Cc1ccc(CN2CCCC(NC(=O)c3ccoc3)C2)cc1` (stereo not shown), the “hERG current change (%, negative = inhibition) at 10uM” value was -70.9%. `Cc1ccc(SCCNC(=O)/C=C/c2ccc(Cl)cc2)cc1`: the “hERG current change (%, negative = inhibition) at 10uM” value is -0.0121%. Turning to `O=C(COc1ccccc1C(=O)NCC1CCCO1)Nc1ccc(Cl)cc1Cl` (stereo not shown), the “hERG current change (%, negative = inhibition) at 10uM” value is reported as -14%. Take `O=C(Nc1ccc([N+](=O)[O-])cc1)C1(c2ccccc2)CCOCC1`: the “hERG current change (%, negative = inhibition) at 10uM” value was -69.1%. As for `O=Cc1ccc(N2N=C(c3ccccc3)CC2c2ccccc2)cc1` (stereo not shown), the figure is 24.3%; as for `CCN(CC)C(=O)C1CCCN(C(=O)CCn2nnnc2CN2CCOCC2)C1` (stereo not shown), 17.7%. Turning to `O=C(c1cccc(S(=O)(=O)N2CCOCC2)c1)N1CCN(S(=O)(=O)c2cccs2)CC1`, the “hERG current change (%, negative = inhibition) at 10uM” value is 5.04%. As for `Cc1cc(C)nc(/N=C(\N)Nc2ccc(S(=O)(=O)Nc3nc(C)cc(C)n3)cc2)n1.Cl`, the figure is 38%. As for `COc1cccc(-c2cccc(NC(=O)C3CCN(C4CCC4)CC3)c2)c1`, the figure is -51.7%; as for `C=CCn1c(SCC(=O)Nc2cccnc2Cl)nnc1-c1ccccc1F`, -15.5%; as for `COc1cc(OC)cc(C(=O)NC(C(=O)Nc2ccc3c(c2)OCCO3)C(C)C)c1` (stereo not shown), -11%. As for `CCCC(C)NC(=O)/C=C/c1cccc([N+](=O)[O-])c1` (stereo not shown), the figure is -7.16%; as for `CCOc1ccc(N2CC(O)(c3cccs3)[N+]3=C2CCCC3)cc1.[Br-]` (stereo not shown), -69.7%. Turning to `CCOc1cc(/C=N/NC(=O)CN2CCCCC2)ccc1OCc1ccccc1`, the “hERG current change (%, negative = inhibition) at 10uM” value is -59.9%. Regarding `COC(=O)c1ccccc1NC(=O)CN1CCN(C23CC4CC(CC(C4)C2)C3)CC1`, the “hERG current change (%, negative = inhibition) at 10uM” value was -77.5%.

On to `O=C(Cn1cc2c(n1)CCCCC2)NCc1ccccn1`, for which the “hERG current change (%, negative = inhibition) at 10uM” value was -2.69%. Take `CC(=O)c1ccc(NC(=O)C2CCCN(c3ncnc4c3nc3n4CCCCC3)C2)cc1` (stereo not shown): the “hERG current change (%, negative = inhibition) at 10uM” value came out at -24.1%. Turning to `CCOCCCNC(=O)C1CCN(S(=O)(=O)c2ccc3nc4c(c(C(=O)O)c3c2)CCCCC4)CC1`, the “hERG current change (%, negative = inhibition) at 10uM” value is reported as 49.4%.

As to `Cc1ccc2nc(Cl)c3cc(C(=O)NCCCN4CCCC4)sc3c2c1`, the “hERG current change (%, negative = inhibition) at 10uM” value was -10.3%.

As for `O=S(=O)(NCCc1ccncc1)c1ccc(F)cc1`, the “hERG current change (%, negative = inhibition) at 10uM” value was determined as 12%. As to `Cc1nc(-c2ccc(C(=O)Nc3cccc(Br)c3)cc2)cs1`, the “hERG current change (%, negative = inhibition) at 10uM” value worked out at 7.02%. Then `Cc1ccc(C(=O)NCCNc2ccc(Cl)cc2[N+](=O)[O-])o1`, with -60%; and `CC(C)Sc1nc2c(cnn2-c2ccc(Cl)cc2)c(=O)[nH]1`, with 26.2%.

For the molecule `O=C(Nc1ccc2c(c1)OCO2)C1CCN(S(=O)(=O)c2ccc3c(c2)OCCO3)CC1`, the “hERG current change (%, negative = inhibition) at 10uM” value was 7.45%.

In the case of `COc1cc(C(=O)NC2CC3CCCC(C2)N3Cc2ccccc2)cc(OC)c1OC` (stereo not shown), the “hERG current change (%, negative = inhibition) at 10uM” value is on record as 8.89%.
